For some of these results: Results with a measured potency or affinity are listed apart.

Holding throughout (design): scale not given: direction of the effect not stated beside the values
Test [1] has as its target Protein translocase subunit SecA (Escherichia coli (strain K12)) (UniProt P10408). In words: Assay to Identify E. coli SecA ATPase Inhibitors. To be noted: 30 µM. In kind it is functional.
Test [2] has as its target T1, Ubiquitin-activating enzyme e1, putative (Leishmania donovani (strain BPK282A1)) (UniProt E9BSI1).
T1 sequence (whole entry): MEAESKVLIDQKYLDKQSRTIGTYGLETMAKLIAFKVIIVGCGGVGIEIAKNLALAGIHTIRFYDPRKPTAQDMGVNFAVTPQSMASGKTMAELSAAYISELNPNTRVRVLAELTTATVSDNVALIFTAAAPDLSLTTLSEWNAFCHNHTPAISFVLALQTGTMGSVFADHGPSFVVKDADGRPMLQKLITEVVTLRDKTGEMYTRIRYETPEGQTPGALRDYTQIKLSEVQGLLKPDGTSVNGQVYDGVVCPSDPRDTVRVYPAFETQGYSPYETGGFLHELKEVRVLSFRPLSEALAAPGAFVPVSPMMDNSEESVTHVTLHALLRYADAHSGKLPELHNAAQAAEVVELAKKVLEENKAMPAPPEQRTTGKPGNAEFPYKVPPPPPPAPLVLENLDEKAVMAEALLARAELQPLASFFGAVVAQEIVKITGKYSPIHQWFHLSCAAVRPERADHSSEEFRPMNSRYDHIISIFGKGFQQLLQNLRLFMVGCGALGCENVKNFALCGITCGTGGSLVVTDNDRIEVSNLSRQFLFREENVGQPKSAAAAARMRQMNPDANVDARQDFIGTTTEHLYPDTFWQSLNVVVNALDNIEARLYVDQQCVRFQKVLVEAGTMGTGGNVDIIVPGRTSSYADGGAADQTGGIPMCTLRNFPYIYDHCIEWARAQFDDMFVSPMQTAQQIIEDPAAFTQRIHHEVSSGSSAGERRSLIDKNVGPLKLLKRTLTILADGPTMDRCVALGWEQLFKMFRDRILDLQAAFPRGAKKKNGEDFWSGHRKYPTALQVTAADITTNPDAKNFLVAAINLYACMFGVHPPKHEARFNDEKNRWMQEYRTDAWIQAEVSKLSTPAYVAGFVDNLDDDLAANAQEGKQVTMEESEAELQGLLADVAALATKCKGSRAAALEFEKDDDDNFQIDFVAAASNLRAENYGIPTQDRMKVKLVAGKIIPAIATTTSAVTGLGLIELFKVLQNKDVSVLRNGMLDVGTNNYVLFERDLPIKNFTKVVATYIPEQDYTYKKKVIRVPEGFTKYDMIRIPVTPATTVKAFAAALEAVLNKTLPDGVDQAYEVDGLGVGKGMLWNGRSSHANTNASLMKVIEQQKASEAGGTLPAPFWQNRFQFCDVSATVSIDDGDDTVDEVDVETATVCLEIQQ
In words: Leishmania donovani Ubiquitin Activating Enzyme (LdE1). In kind it is functional. The settings on record: 30 µM.

The target in test [3] is AMP-activated protein kinase, AMPK (Homo sapiens) (UniProt P54646+O43741+P54619+Q9UGJ0+Q9Y478+Q13131+Q9UGI9). In words: AMP-dependent Kinase enzyme assay. An in vitro enzyme assay that detects ADP turnover that is directly proportional to AMPK activity. This uses naive AMPK that is activated during the assay with MK-8722. In kind it is functional. The settings on record: 30 µM.

Test [4] has as its target Sialic acid-binding Ig-like lectin 9 (Homo sapiens) (UniProt Q9Y336). In words: Hs-Siglec9 ALPHAscreen SOP 20170721. The settings on record: 10 µM. (Alpha assays give light when donor and acceptor beads are brought close together.)
The next test relates to Trypanosoma cruzi. Put plainly: Trypanosoma cruzi phosphomannomutase and mannose-1-phosphate guanylyltransferase assay. In kind it is functional. To be noted: 10 µM.
Test [5] concerns the target T2, Arginase-2, mitochondrial (Homo sapiens) (UniProt P78540).
T2 sequence (whole entry): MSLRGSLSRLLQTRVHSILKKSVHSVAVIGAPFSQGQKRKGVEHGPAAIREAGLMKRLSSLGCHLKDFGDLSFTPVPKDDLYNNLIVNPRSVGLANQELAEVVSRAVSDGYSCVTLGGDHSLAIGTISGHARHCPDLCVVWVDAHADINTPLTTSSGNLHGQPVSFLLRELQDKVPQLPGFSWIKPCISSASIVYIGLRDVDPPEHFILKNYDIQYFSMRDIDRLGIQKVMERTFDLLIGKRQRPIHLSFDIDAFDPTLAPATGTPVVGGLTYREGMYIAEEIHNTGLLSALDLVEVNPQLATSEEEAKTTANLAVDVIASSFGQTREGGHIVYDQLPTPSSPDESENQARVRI
In words: in vitro enzyme assay to detect the production of urea directly proportional to the activity of Arginase II. Also: in the data most compounds retested in dose-response had high values. In kind it is functional. The settings on record: 33.3 µM.

Test [6] deals with T3, Proteasome subunit beta (Trypanosoma cruzi) (UniProt O96673).
T3 sequence (whole entry): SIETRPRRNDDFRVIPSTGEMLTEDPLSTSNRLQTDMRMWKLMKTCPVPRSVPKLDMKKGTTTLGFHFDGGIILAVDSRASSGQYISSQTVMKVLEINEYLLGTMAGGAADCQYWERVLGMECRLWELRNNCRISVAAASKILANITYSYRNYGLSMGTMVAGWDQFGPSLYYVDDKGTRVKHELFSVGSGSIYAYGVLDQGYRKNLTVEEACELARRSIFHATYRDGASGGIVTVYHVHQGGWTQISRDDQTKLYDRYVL
In words: Trypanosoma cruzi proteasome chymotrypsin-like activity (TcProtChymo) assay. Also: in the data most compounds retested in dose-response had high values. The test is classed as functional. To be noted: 9.37 µM.

For another test, the species on record is Homo sapiens. Put plainly: To identify inhibition of the IFN signalling (Jak-Stat) pathway via expression of an eGFP reporter gene under the control of an IFN-stimulated response element (ISRE) containing MxA promoter. The test is classed as functional. To be noted: 30 µM. Background: A reporter such as luciferase makes a cellular process visible.
For test [7], the target named is T4, Tyrosyl-tRNA synthetase, putative (Trypanosoma cruzi (strain CL Brener)) (UniProt Q4DSP6).
T4 sequence (whole entry): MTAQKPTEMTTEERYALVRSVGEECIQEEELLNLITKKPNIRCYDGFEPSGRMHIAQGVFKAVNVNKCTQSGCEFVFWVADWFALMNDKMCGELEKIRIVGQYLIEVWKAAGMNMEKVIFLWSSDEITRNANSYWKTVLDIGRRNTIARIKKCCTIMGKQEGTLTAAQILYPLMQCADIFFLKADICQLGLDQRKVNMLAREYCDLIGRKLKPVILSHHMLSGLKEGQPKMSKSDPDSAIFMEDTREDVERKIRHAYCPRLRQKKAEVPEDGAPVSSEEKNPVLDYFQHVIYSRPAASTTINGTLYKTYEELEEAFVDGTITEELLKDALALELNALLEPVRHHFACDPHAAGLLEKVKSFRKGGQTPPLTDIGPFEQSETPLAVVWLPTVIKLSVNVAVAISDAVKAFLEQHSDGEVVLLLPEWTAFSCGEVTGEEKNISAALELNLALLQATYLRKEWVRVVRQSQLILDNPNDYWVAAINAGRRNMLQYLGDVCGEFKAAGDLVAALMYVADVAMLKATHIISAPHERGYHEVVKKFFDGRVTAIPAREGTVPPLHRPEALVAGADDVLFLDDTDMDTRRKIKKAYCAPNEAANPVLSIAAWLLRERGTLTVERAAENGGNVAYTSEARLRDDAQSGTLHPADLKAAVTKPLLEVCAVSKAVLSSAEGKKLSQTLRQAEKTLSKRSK
In words: Trypanosoma cruzi tyrosyl tRNA synthetase (TcYRS) _High Tyrosine SOP. Also: in the data most compounds retested in dose-response had high values. The settings on record: 30 µM. The test is classed as functional.

Test [8] has as its target T4, Tyrosyl-tRNA synthetase, putative (Trypanosoma cruzi (strain CL Brener)). In words: Trypanosoma cruzi tyrosyl tRNA synthetase (TcYRS) SOP. To be noted: 30 µM. The test is classed as functional.
For test [9], the target named is Chromo domain-containing protein 1 (Saccharomyces cerevisiae (strain ATCC 204508 / S288c) (Baker's yeast)) (UniProt P32657). Put plainly: ScCHD-1 Enzyme Inhibition Assay. Also: in the data most compounds retested in dose-response had high values. In kind it is functional. The settings on record: 30 µM.
Sequence of Chromo domain-containing protein 1 (Saccharomyces cerevisiae (strain ATCC 204508 / S288c) (Baker's yeast)) (P32657 whole entry, the tested form may be a part): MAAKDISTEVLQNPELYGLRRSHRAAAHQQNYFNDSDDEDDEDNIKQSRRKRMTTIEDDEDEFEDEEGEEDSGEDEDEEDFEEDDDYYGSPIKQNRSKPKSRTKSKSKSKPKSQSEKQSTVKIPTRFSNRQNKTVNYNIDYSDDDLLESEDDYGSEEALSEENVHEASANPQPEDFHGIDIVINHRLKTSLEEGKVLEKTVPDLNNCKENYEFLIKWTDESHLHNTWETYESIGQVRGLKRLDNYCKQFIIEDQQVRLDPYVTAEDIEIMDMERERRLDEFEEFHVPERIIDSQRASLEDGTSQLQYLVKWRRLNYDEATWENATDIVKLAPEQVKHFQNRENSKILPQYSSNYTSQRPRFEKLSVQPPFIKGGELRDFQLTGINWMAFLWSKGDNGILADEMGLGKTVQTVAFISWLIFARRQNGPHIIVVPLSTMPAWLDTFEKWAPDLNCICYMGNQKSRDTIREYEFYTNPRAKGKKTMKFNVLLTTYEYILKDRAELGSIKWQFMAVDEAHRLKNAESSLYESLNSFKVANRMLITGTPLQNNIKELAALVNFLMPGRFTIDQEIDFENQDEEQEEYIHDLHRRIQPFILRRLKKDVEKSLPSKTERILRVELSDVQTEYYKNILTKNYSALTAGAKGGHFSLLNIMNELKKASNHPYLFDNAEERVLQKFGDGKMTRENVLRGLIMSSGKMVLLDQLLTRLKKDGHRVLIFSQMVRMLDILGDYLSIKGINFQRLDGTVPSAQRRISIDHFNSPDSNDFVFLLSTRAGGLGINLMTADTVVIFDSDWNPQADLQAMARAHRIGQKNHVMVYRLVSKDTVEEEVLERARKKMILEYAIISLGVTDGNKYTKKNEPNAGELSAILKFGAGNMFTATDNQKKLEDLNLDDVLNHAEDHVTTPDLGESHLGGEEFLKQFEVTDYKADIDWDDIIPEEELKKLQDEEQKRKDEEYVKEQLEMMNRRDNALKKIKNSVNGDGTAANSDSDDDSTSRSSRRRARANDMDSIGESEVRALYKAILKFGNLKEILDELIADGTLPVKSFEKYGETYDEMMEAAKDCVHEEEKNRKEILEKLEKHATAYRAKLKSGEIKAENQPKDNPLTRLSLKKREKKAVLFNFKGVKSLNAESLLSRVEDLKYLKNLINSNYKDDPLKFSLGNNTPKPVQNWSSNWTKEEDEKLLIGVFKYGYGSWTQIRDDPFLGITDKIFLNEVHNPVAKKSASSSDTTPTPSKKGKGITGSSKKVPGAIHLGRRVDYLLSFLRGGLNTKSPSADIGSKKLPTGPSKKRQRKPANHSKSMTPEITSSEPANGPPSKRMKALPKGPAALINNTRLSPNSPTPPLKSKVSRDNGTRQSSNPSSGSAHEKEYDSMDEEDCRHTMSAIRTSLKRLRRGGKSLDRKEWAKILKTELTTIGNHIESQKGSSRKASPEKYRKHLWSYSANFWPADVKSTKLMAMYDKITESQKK

Sequence of Sialic acid-binding Ig-like lectin 9 (Homo sapiens) (Q9Y336 whole entry): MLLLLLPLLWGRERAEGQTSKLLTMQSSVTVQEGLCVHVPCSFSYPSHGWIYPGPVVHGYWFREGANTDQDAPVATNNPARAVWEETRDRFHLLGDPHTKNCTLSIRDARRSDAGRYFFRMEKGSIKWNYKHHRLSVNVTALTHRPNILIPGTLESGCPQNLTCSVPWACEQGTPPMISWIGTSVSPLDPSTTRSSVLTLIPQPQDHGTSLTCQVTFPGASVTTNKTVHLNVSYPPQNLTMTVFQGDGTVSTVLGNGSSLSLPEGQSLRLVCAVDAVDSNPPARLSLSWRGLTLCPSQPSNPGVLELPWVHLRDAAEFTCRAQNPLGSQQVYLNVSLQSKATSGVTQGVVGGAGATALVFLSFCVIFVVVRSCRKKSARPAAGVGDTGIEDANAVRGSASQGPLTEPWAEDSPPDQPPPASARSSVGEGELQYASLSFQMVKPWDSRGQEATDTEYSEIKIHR
Sequence of Protein translocase subunit SecA (Escherichia coli (strain K12)) (P10408 whole entry): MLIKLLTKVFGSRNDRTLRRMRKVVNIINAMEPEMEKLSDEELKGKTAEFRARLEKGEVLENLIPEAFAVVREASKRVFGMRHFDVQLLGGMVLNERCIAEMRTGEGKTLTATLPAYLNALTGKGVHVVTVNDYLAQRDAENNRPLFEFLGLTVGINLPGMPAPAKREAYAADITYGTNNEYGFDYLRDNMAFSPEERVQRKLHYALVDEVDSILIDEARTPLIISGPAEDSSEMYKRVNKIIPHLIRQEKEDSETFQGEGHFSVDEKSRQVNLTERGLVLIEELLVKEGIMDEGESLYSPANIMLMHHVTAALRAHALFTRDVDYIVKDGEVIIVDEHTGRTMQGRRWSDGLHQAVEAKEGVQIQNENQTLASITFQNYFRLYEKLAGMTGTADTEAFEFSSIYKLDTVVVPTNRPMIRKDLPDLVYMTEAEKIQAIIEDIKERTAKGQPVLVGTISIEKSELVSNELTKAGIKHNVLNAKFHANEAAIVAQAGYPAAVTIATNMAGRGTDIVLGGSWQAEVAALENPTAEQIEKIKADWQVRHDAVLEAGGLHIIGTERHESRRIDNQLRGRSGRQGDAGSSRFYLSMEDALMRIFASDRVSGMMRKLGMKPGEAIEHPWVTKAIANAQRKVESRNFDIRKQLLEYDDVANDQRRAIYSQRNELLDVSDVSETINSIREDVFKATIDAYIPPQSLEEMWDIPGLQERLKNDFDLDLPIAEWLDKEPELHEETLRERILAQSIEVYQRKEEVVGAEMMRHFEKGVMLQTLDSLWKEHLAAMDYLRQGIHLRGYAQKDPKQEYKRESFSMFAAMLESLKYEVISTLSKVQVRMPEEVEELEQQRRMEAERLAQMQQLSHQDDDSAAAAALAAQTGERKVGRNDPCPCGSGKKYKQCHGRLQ

Consider `CC(C)c1nnc2n1CCN(C(=O)CN1Cc3ccccc3C1=O)C2`, for which the Percent Effect in test [1] is -6.1%; in test [2], 2.63%; in [3], -4.36%; in test [4] it was 2.22%; in the test with Trypanosoma cruzi, 6.2%; in [5] it was -0.383%. Besides, the Percent Effect is 4.34% in test [6]; 6.89% in the test filed under Homo sapiens; 9.31% in test [7]; 17.1% in test [8]; -12.6% in test [9].
Turning to `CCNC(c1cccnc1)c1cc(C)cc(C)c1` (stereo unspecified), the Percent Effect in [1] is -3.46%; in [2], -3.8%; in test [3], 4.33%; in test [4], -1.27%; in the test with Trypanosoma cruzi it was 2.15%; in [5], -4.52%. The Percent Effect in test [6] was 5.83%; in the test filed under Homo sapiens it was -28.2%; in [7] it was 0%; in test [8], 5.06%; in [9], 2.53%.
For `NC(=O)NCCC(=O)NCc1cccnc1N1CCc2ccccc2C1`, the Percent Effect in test [1] is -1.28%; in test [2], 18.9%; in [3] it was -5.95%; in test [4], 12.4%; with Trypanosoma cruzi, 6.75%; in test [5], -3.23%. Further, the Percent Effect in test [6] is 4.89%; in the test listed under Homo sapiens it was 1.04%; in test [7], 7.53%; in test [8] it was 23.5%; in [9] it was -7.12%.
For `NC(=O)C1CCCN1Cc1cccc(NC(=O)c2ccsc2)c1` (stereo unspecified), the Percent Effect was -3.24% in [1]; 13.3% in [2]; 0.719% in [3]; 13.7% in test [4]; 3.6% with Trypanosoma cruzi; 10.4% in test [5]. The Percent Effect in [6] was 20.2%; in the test filed under Homo sapiens, 11.8%; in test [7] it was 10.4%; in [8] it was 18.5%; in test [9] it was -10.5%.
For `Cn1cccc1C(=O)Nc1cc(F)ccc1OCC1CCCO1` (stereo unspecified), the Percent Effect was -2.17% in test [1]; -2.6% in test [2]; 2.66% in test [3]; 13.6% in test [4]; 6.74% in the test on Trypanosoma cruzi; 2.85% in [5]. Also, the Percent Effect in test [6] was 0.507%; in the test filed under Homo sapiens, 4.16%; in test [7], -5.83%; in test [8], 0%; in test [9], -1.65%.
As for `Cc1ccc(CNC(C)c2ccc3[nH]c(=O)[nH]c3c2)s1` (stereo unspecified), the Percent Effect is -3.59% in [1]; 13.5% in test [2]; -7.56% in [3]; 14% in test [4]; 5% in the test on Trypanosoma cruzi; -5.61% in test [5]. In addition, the Percent Effect in test [6] was -0.721%; in the test listed under Homo sapiens, 14.9%; in test [7], 2.46%; in test [8] it was 11.1%; in test [9], -6.23%.
Take `CC(C)c1nn(C)c(N2CCOCC2)c1CNC(C)c1cccs1` (stereo unspecified): the Percent Effect is -3.9% in test [1]; -13.2% in [2]; -6.19% in [3]; -4.57% in test [4]; -2.71% with Trypanosoma cruzi; -1.08% in test [5]. Besides, the Percent Effect is 1.44% in test [6]; -28.8% in the test filed under Homo sapiens; 11.3% in test [7]; 18.5% in test [8]; -4.62% in [9].
Turning to `CC(=O)Nc1nc(CN2CCCCC2Cn2cccn2)cs1` (stereo unspecified), the Percent Effect in [1] was -4.14%; in test [2] it was 5.26%; in [3] it was 3.07%; in test [4] it was -1.3%; in the test on Trypanosoma cruzi, -0.0974%; in test [5], -1.18%. Besides, the Percent Effect was 10.8% in test [6]; 20.7% in the test filed under Homo sapiens; 9.57% in test [7]; 15.6% in test [8]; -6.41% in test [9].
Take `O=C(NC[C@@H]1CCCN1)c1cc(COc2cccc(C(F)(F)F)c2)[nH]n1`: the Percent Effect in test [1] is -1.63%; in test [2] it was 9.72%; in test [3] it was -0.951%; in test [4], 10.3%; with Trypanosoma cruzi, 2.62%; in test [5], 21.6%. Besides, the Percent Effect is 6.32% in test [6]; -13.9% in the test filed under Homo sapiens; 4.21% in test [7]; 7.69% in test [8]; -1.17% in test [9].
Regarding `COCC(=O)N1CCC(c2nc3ccc(N4CCCC4)cn3n2)CC1`, the Percent Effect in [1] is -3.58%; in test [2] it was 5.48%; in test [3] it was -210%; in test [4], 5.8%; with Trypanosoma cruzi, -4.96%; in [5], 1.2%. Besides, the Percent Effect in [6] is 10%; in the test filed under Homo sapiens, -9.84%; in test [7] it was 7.29%; in [8], 11.1%; in test [9], -3.02%.
Consider `CCN1CCCC1CN(CCN(C)C)S(=O)(=O)c1cccc(C#N)c1` (stereo unspecified), for which the Percent Effect in test [1] was -5.4%; in [2], 13.7%; in test [3], 3.08%; in test [4], 5.43%; in the test with Trypanosoma cruzi, 6.27%; in [5], 4.09%. Further, the Percent Effect was 8.16% in test [6]; 0.578% in the test listed under Homo sapiens; 4.3% in [7]; 10% in [8]; -4.67% in [9].

The values above are taken from ChEMBL document CHEMBL3988442, “University of Dundee, Small-Polar-MMV Screening Library” (2021).
